69 sequences from PubChem BioAssay AID1508600 (Functional Genomics Laboratory (NCATS/FGL), 2020) can be followed below.

In all, about 53,000 sequences went through this assay and about 3,700 (7%) were called active. This is one part of a sample in which actives are shown more often than they occur. Values without a mark were called inactive.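 The calls were made as follows: active = gene knockdowns whose robust z-score for IL-1 alpha signal is at least 2 or at most -2, so actives lie on both sides; inactive = the rest.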

The nature of the experiment: Components of the Cytosolic LPS Sensing Pathway: Gene Identification via Genome-wide siRNA Screen.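 Also: robust z of the log signal after scaling to non-targeting control siRNA wells of the plate.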 The following applies: RAW264.7 macrophages, IL-1a HTRF, actives lie on both sides, screened at 100 nM (by protocol), cells primed 5 h with Pam3CSK4 first. The method, boiled down:
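Knockdown: 100 nM siRNA, 48h, RAW264.7. Stimulation: Pam3CSK4 5 h, then LipidA via TransIT-TKO 24 h. Output: supernatant IL-1a HTRF, negative-control-normalized, log robust z-score; viability by CellTiter-Glo.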
For GGUCAAUUGUCCAUAUGACTT against Tox3, the z-score is -2.24 (active).
For GGAGAAGAAGGUUCUUGCCTT against Hoxb13, the z-score is -1.03.
Turning to GGAGUCUCCUUAUAUUAAUTT against Alcam, the z-score is 0.896.
For GGUGCUAAAGUCAAAAAACTT against Fras1, the z-score was 0.218.
Next, CCAUUAAUAAAGCGUGGGUTT against Cacybp: 0.562; GAGAAACCUGCCUCAUCUCTT against Spata3: -0.0842.
Next, GGCAUGUUCCUCAUAUGCCTT against Lrit1: -2.01 (active); GCAGCUGUCCGUAUAUCUUTT against Uxt: 0.377; GGACAUUAUUUCUAUAUGGTT against Eif4e2: -1.2.
Next, GGAAGCUGUGGAGAAACUATT against Acox2: 2.22 (active).
For “GCUUUGAUUUAUGAGGUCATT against Ttc30a1”, the z-score is 0.251.
Regarding CCUGAAUUCAGUCUGUUUUTT against Depdc1b, the z-score was -0.931.
Take GGAUCAACAUCAGAGUUCUTT against Zfp119b: the z-score was -0.562.
Next, GGUUUGAAGUGUUGACAUUTT against Fam126a: -0.474; GGUAACAAACUACAUUUGCTT against Pcdhb16: 2.7 (active).
Consider GGAAGCUCUUAAAAGGUUGTT against Hdhd2, for which the z-score is 0.226.
The figure for GGAGUCCGCUCAGAAUUUGTT against Lhpp is -0.194; for GGUACAGUGUCAUCAUGAATT against Olfr460 it is -0.456.
With GGAAAGAAACAGAAGCACATT against Il21, the z-score was -0.511.
Next, CCGCUGAAAAUGGAAGUUATT against Mrgprb4: -2.21 (active); CCCGUUGUAUACAAAUACCTT against Tmem41b: 0.579.
Consider GCACCAUCGACUAAUCAAATT against 1700029J07Rik, for which the z-score is 1.12.
Next, GGUUCUAAUAAAAAUCGGUTT against Pcdhb1: 0.659; GGGCAUCACUUGUAAUUAATT against Bcl10: -2.06 (active); GGAGAAGUGGUAGAAACUGTT against Brd8: -1.3.
As to GGAAGAUCCAUUUAAUGUATT against Eps15, the z-score is 1.14.
Next, GGCCAAGAAGACAAGAAAATT against Ddx54: 0.502; GGCAGGCAACCAAUCAAAUTT against Npepps: 1.29; GGAUUGAAACAGAUGAGAGTT against Gtf2e1: 0.833.
Regarding GGUAAAGACAAGAUUAAAGTT against Cyp39a1, the z-score is -0.308.
For GCCAAGAGUUUGAUAUAUATT against Plekhg3, the z-score was 1.79.
The figure for GCCACAUCAGAUGAAGUCCTT against Ppm1e is -2.26 (active); for GGUCUAGAGUUACCAUUCATT against Aqp9 it is -0.954.
As to GGUGCUGGAGAAGAACAUGTT against Map2k3, the z-score is 1.51.
Next, GGUCAAAGGGAAACAAGUUTT against Creb3l4: -2.02 (active); “CCACUAAGGUUUGAAGAAGTT against Nes”: 1.21.
GGGAGACUUCGAAUAUUUATT against Uroc1: the z-score was -0.183.
In the case of GGUCAUAGAUGAGCUUAGUTT against Appl1, the z-score is -0.763.
The figure for CCUCGUAUUAGAUGAUGCATT against Snrpe is -2.79 (active); for GGAAGAUUUGGAAAAUGGATT against Dph3 it is -2.19 (active).
For the sequence GGAAAAGGCCGAUUUCGUGTT against Dixdc1, the z-score is 0.556.
For the sequence GGUUGUUAAGCUGAAGCAATT against Prkacb, the z-score was -0.219.
Turning to GGAAACUAAUUUCAAGCCUTT against Hat1, the z-score was 1.19.
CCUCAGGUUAUUGAAUAUUTT against Rapgef6: the z-score was 0.502.
Next, GGGAUGCUAACAGGUGUCATT against Tkfc: -0.12.
The figure for CUCAAAAUCUGGUGAUAAATT against Adam34 is 2.66 (active); for GGUAGGAAACCUCUCAGAGTT against Kcnc1 it is 0.85; for GGGAGAUCUCUCACAGAUCTT against Gja10 it is 1.41.
Next, GCGGUGAUGAGAGAAACCATT against Zfp617: 0.872; CCGACUGCUCGUAAAUUCATT against Ndufa12: 2.79 (active); GGAAAAAUAGGGUGUUUUGTT against Tdg: 1.96.
As for GGCCAUCAGAGCUACACUUTT against Gpa33, the z-score is 0.806.
The figure for GCAACUGAACCUUCUGCUATT against Morn2 is -1.7; for AUGCUUUGAUCAGUAUGAATT against Vmn1r188 it is -2.38 (active); for CCUCAUAAAUUCACUCUCCTT against Bpifa2 it is 0.984.
The figure for GGUCAAUGAACCAUCCCACTT against Padi6 is -0.983; for GGUAACUAUGAAGAGAUCATT against Neu2 it is 0.312.
Take GCACUCUGCCUGAAAUACCTT against Nlrp1a: the z-score is -0.376.
The figure for GGGAAUGAGUCAGCUCUUUTT against Cd163 is -0.667; for GGAAUUAAGAAGACAAUUCTT against Emc2 it is -1.22; for GGCAAAUGGAAAAUUCUGCTT against Rlim it is 0.982.
Take GGCCUGCGUUCAGAAGAGUTT against Wrn: the z-score is 3.46 (active).
Regarding GGGAUAAAUAUGAAGAAAGTT against Tacc2, the z-score is -1.46.
Turning to GGUACUACAAGCUAGCUGUTT against Scd4, the z-score was -0.114.
Turning to GGAGAUGCUAGAAAUUGUGTT against Hpca, the z-score was -0.909.
Next, GCUCAUGGACCAACCUAUGTT against Olfr1180: 0.501; GGAGCUUGAUUCGAAGCCUTT against Bik: -0.364; GAACCAGACUAAGAACUGUTT against Cox6b1: 5.31 (active).
Next, GGUAUACCACUAUUCUCACTT against Olfr649: 0.705.
